# Inconclusive results are not listed. The source made the active and inactive calls. The call rests on the fitted dose curve; in most records, active means well fitted cell-killing curve with a large enough effect; inconclusive means small, poorly fitted or top-dose-only effect; inactive means flat fitted curve, though single readings scatter.
# Experiment: Cell Viability - LYMP2-009 (AID 968); further: nearly all actives have a fitted effect of over 55% in size;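 on activity change, negative = viability loss: 0% = DMSO alone and the full-kill end = tetraoctylammonium bromide at 92 µM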
# Conditions: LYMP2-009 lymphoblastoid cell viability; series mostly up to 92.2 µM; activity change, negative = viability loss: at the top concentration
# Description: NIH Chemical Genomics Center [NCGC]
# NIH Molecular Libraries Screening Centers Network [MLSCN]
# National Institutes of Environmental Health Sciences [NIEHS]
# National Toxicology Program [NTP]
# We have developed a 1536-well cell-based assay for quantitative high throughput screening (qHTS) against a number of cell lines to determine in vitro cytotoxicity of small molecules. This particular assay uses a human lymphoblastoid cell line (LYMP2-009) purchased from Coriell Institute for Medical Research.
# NCGC Assay Protocol Summary:
# The CellTiter-Glo luminescent cell viability assay (Promega) is a homogeneous method to measure the number of viable cells in culture. The end point readout of this assay is based on quantitation of intracellular ATP, an indicator of metabolic activity, using the luciferase reaction. Luciferase catalyzes the oxidation of beetle Luciferin to oxyluciferin and light in the presence of ATP. The luminescent signal is proportional to amount of ATP present.
# Using the CellTiter-Glo luminescent cell viability assay, the amount of cellular ATP was measured in the lymphoblastoid cell line with complete culture medium following compound treatment for 24 hours. The assay was performed in opaque white Kalypsys 1536-well plates. In the screen, tetraoctylammonium bromide was used as positive control. Library compounds were measured for their ability to cause acute toxicity in the cell line, as reflected by a decrease in intracellular ATP levels, in a concentration-dependent manner. […] AC50 values were determined from concentration-response data modeled with the standard Hill equation.
# qHTS protocol for CellTiter Glo lymphoblastoid cellular assay
# [Step] [Parameter] [Value] [Description]
# 1. Reagent; 5 uL; 2500 lymphoblastoid cells/well
# 2. Time; 5 hr; 37 C incubation
# 4. Controls; 23 nL; Tetraoctylammonium bromide 6.4pM to 92 uM
# 5. Time; 24 hr; 37 C incubation
# 6. Reagent; 5 uL; CellTiter Glo reagent
# 7. Time; 30 min; Room Temperature
# 8. Detection; Luminescence; Viewlux plate reader
# Keywords: cell viability, cytotoxicity, lymphoblastoid cell line, luminescence, NTPHTS, NTPHTS_NCGC, NIEHS, DSSTox, MLSMR, MLSCN, NIH Roadmap, qHTS, NCGC
# Potency means the concentration at half of the fitted maximal effect.
Compound,"activity change, negative = viability loss",Potency
Nc1ccc(N=Nc2ccccc2)c(N)c1,-14.1% (inactive),
Cc1c(N)cccc1Cl,-6.56% (inactive),
Cc1cc2nc(N)sc2cc1C,-12.9% (inactive),
CCCCC(CC)COC(=O)COc1ccc(Cl)cc1Cl (stereo not given),-1.65% (inactive),
O=C(O)/C=C/c1ccc(/C=C/C(=O)O)cc1,-0.906% (inactive),
O=C(Cl)c1ccc([N+](=O)[O-])cc1,-2.44% (inactive),
O=c1[nH]ncc2ccccc12,-6.22% (inactive),
Nc1cc([N+](=O)[O-])ccc1O,-8.09% (inactive),
Cc1ccc(S(N)(=O)=O)cc1,-2.28% (inactive),
C=C(C#N)C(=O)OCC,-20.5% (inactive),
CCCCCCCCOc1ccc(C(=O)O)cc1,-3.46% (inactive),
Nc1cc(C(=O)O)c(O)c(S(=O)(=O)O)c1,-2.41% (inactive),
COc1ccc(C)cc1N,6.2% (inactive),
Cc1ccc(N)cc1[N+](=O)[O-],-12.6% (inactive),
CCCCNCC,-1.78% (inactive),
CCNC(=S)NCC,-10.7% (inactive),
c1ccncc1,-3% (inactive),
C=Cc1cccc(C)c1,-15.8% (inactive),
C=CC1CO1 (stereo not given),-2.11% (inactive),
c1ccc(Nc2cccc3ccccc23)cc1,-4.16% (inactive),

Compound,"activity change, negative = viability loss",Potency
CCCCCCN,-5.88% (inactive),
CC(=O)OC(C(=O)c1ccccc1)c1ccccc1 (stereo not given),-9.92% (inactive),
CCCCC(CC)COP(=O)(OCC(CC)CCCC)OCC(CC)CCCC (stereo not given),-2.99% (inactive),
CC(=O)OCc1ccc2c(c1)OCO2,0.656% (inactive),
CC(C)COC(=O)COc1cc(Cl)c(Cl)cc1Cl,-2.93% (inactive),
CC(CCC(=O)O)(c1ccc(O)cc1)c1ccc(O)cc1,-4.65% (inactive),
CC(C)S,-4.63% (inactive),
c1ccc2ncccc2c1,-9.13% (inactive),
Brc1cc(Oc2cc(Br)c(Br)c(Br)c2Br)c(Br)c(Br)c1Br,-3.66% (inactive),
CN(C)c1ccc(Cc2ccc(N(C)C)cc2)cc1,-15.6% (inactive),
O=C(O)c1ccc([N+](=O)[O-])cc1,-15.5% (inactive),
N=C1C=CC(=C(c2ccc(N)cc2)c2ccc(N)cc2)C=C1,,7.94 µM (active)
C=C1CC[C@H](O)C/C1=C/C=C1\CCC[C@]2(C)[C@@H]([C@H](C)CCCC(C)C)CC[C@@H]12,,50.1 µM (active)
CCCCCCCCC1CO1 (stereo not given),-9.11% (inactive),
C=CC(C)(O)CCCC(C)CCCC(C)CCCC(C)C (stereo not given),-17.6% (inactive),
CCCCCCCC/C=C\CCCCCCCC(=O)N(CCO)CCO,-15.5% (inactive),
O=C(OCc1ccccc1)c1ccccc1O,7.27% (inactive),
CC(C)(C)C(=O)C1C(=O)c2ccccc2C1=O,-19.6% (inactive),
CCOc1ccc2nc(N)sc2c1,-9.57% (inactive),
Cc1cc(=O)oc2cc(O)cc(O)c12,-7.43% (inactive),

# Source: PubChem BioAssay (NCATS)
